From PubChem BioAssay AID624330 (Southern Research Specialized Biocontainment Screening …, 2012)
Among all 340,000 compounds or so, about 2,100 (0.62%) were called active.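 The calls were made as follows: active = first-screen hits whose inhibition reached a set limit at any dose in the follow-up dose series; inconclusive = inhibition above the set first-screen limit but never retested; inactive = the rest.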 A selection follows. Entries with a potency or affinity are not part of this list.

Target: Rac GTPase-activating protein 1 (Homo sapiens) (UniProt Q9H0H5)
Sequence (Q9H0H5 whole entry, looked up): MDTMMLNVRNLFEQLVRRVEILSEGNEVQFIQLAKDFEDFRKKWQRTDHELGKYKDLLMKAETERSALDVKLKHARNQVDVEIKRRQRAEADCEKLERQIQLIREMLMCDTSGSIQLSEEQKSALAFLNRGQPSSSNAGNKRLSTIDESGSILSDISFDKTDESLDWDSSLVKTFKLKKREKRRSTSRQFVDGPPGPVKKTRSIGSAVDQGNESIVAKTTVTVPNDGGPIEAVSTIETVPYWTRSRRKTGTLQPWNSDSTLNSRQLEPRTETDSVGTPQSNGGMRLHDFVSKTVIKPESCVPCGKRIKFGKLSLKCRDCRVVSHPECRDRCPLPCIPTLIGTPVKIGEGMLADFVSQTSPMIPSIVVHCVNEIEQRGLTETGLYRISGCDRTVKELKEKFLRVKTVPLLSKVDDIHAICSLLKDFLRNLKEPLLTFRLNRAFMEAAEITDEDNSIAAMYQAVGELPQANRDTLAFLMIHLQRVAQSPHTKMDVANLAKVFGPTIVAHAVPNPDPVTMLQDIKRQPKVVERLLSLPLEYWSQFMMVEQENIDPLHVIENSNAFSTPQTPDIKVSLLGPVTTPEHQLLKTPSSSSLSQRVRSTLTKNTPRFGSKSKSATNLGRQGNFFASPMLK
Test: MgcRacGAP GTPase-activating activity inhibitors, confirmation, biochemical, ADP Hunter fluorescence, primary and confirmatory (AID 624330);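 also: fluorescence reports GDP produced by GAP-driven GTP hydrolysis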
Conditions: MgcRacGAP-stimulated Rac1 GTP hydrolysis, at 30 µM, active compounds read high, GST-tagged Rac1 F28L mutant substrate

Compound | inhibition
COc1cccc2sc3cc(NCc4ccc5c(c4)OCO5)ccc3c(=O)c12 | 3.16% (inactive)
CCN(CC)C(=O)C1=C(C)N(Cc2ccc(F)cc2)C(=O)C(CC(=O)NCc2ccco2)C1 (centres undefined) | 13.8% (inactive)
CCn1cnc2cc(NCc3ccc(Cl)cc3)ccc21 | 20% (inactive)
CCn1cnc2cc(NCc3ccc(C)cc3)ccc21 | 25.6% (inactive)
COc1cc(NC(=S)N2CCCCC2C)cc(OC)c1OC (centres undefined) | 12.9% (inactive)
CC(C)(C#CC(O)(c1ccccc1)c1ccccc1)N1CCCC1 | 11.3% (inactive)
C[C@H]1CN(S(=O)C(C)(C)C)[C@@H](CCO)/C1=C\CCO (some centres undefined) | 5.48% (inactive)
C=CCNC(=O)CC(=O)N/N=C/c1ccccc1F | -1.62% (inactive)
Cc1cccc(N2CC(C(=O)Nc3cccc(S(=O)(=O)N4CCCCC4)c3)CC2=O)c1C (centres undefined) | 5.62% (inactive)
CCOc1ccccc1OCCCOc1ccc(C)cc1Cl | 12% (inactive)
CNc1nc2c(c(=O)n(C)c(=O)n2C)n1Cc1ccccc1 | -6.26% (inactive)
CCn1c(=O)n(C)c2c(=O)n(C)c(=O)n(C)c21 | -0.22% (inactive)
CCCCn1c(Cl)nc2c1c(=O)n(C)c(=O)n2C | 9.62% (inactive)
Cn1c(=O)c2nc(SCc3ccccc3)n(C)c2n(C)c1=O | 6.08% (inactive)
CCCCn1c(C)nc2c(=O)n(C)c(=O)[nH]c21 | 4.63% (inactive)
CCOC(=O)c1nc2c(=O)n(C)c(=O)n(C)c2n(C)c1=O | 0.79% (inactive)
CCCn1nc(C(=O)NNC(=O)CCCOc2ccc(OC)cc2)c2ccccc2c1=O | 1.29% (inactive)
Cc1nc(N2CCCCC2)c2sc(=S)n(C)c2n1 | 5.47% (inactive)
CCOc1ccc(C(=O)NCCc2ccc3c(c2)OCCO3)cc1 | 6.99% (inactive)
O=C(Nc1cc(C(F)(F)F)ccc1N1CCOCC1)c1ccc(F)cc1 | 9.9% (inactive)
CS(=O)(=O)c1nc(S(=O)(=O)c2ccc(Cl)cc2)c(N2CCCCC2)s1 | 5.12% (inactive)
COCCCNC(=O)C1CCC(CNS(=O)(=O)c2ccc(Cl)cc2)CC1 (centres undefined) | -9.18% (inactive)

Compound | inhibition
O=C(COc1ccc2c3c(c(=O)oc2c1)CCC3)NCCCN1CCCC1=O | 9.27% (inactive)
CC(C)=CCC/C(C)=C/CNC(=O)CC1C[C@H](C(=O)N2CCOCC2)[C@@]2(C)c3[nH]c4ccccc4c3CCN2C1=O (some centres undefined) | 7.27% (inactive)
COc1ccc(-c2ccccc2[C@H]2[C@@H]3C=CC[C@@H](C)[C@@H]3C(=O)N2Cc2ccccc2)cc1 | 5.83% (inactive)
C/C(=N\Nc1nc(-c2cc(C)ccc2C)cs1)c1cc2ccccc2oc1=O | 6.23% (inactive)
COc1ccc(C(=O)C2CCCN(C(=O)c3ccc(CSC)o3)C2)cc1F (centres undefined) | 5.42% (inactive)
Cc1ccc(NC2CCCN(C(=O)c3ccccc3N3CCOCC3)C2)cc1C (centres undefined) | 0.36% (inactive)
O=C(c1ccccc1N1CCOCC1)N1CCCC(Nc2ccc(F)cc2)C1 (centres undefined) | 9.71% (inactive)
Cc1cc(C)c(C(=O)N2CCCC(Nc3ccc(C)c(C)c3)C2)o1 (centres undefined) | -18% (inactive)
O=C(c1cc(Cl)ccc1F)N1CCCC(Nc2ccc3c(c2)OCCO3)C1 (centres undefined) | 30.3% (inactive)
CSCc1ccc(C(=O)N2CCCC(Nc3ccc(F)cc3)C2)o1 (centres undefined) | 7.33% (inactive)
COC(=O)c1cccc(C(=O)N2CCCC(Nc3ccc4c(c3)OCCO4)C2)c1 (centres undefined) | 29.2% (inactive)
Cc1cc(C)c(C(=O)N2CCCC(Nc3ccc(F)cc3)C2)o1 (centres undefined) | 1.75% (inactive)
O=S(=O)(c1ccccc1)c1nc(-c2ccccc2)oc1N1CCOCC1 | 6.03% (inactive)
Cc1nnc(SCc2ccccc2)n1N | -3.52% (inactive)
O=C(O)c1ccc(/C=N/O)cc1 | 1.83% (inactive)
CC(C)(C)NC(=O)C(c1ccccc1)N(C(=O)CNC(=O)c1cccs1)c1cccnc1 (centres undefined) | 4.59% (inactive)
COc1ccc(C=O)cc1Cn1c(=O)n(CCC(=O)NCc2ccco2)c(=O)c2sccc21 | 8.39% (inactive)
Cc1cccc(C(=O)Nc2cccc(C(=O)N/N=C/c3cccc(C)n3)c2)c1 | 13.9% (inactive)
CSc1cc(SC)ncn1 | 1.8% (inactive)
CC(C)(CN1CCOCC1)NS(=O)(=O)c1ccccc1 | 1.36% (inactive)
CCN(CC(=O)Nc1cccc(F)c1)Cc1nc2ccccc2c(=O)[nH]1 | -2.26% (inactive)
CN(C)C(/C=C/Nc1ccc(C#N)cc1)=C(C#N)C#N | 4.16% (inactive)

Compound | inhibition
Cc1ccc(C2=CSC3=NCCN23)cc1 | 11.6% (inactive)
CC1=CC(C)(C)N(C(=O)CNC2CCCCC2)c2cc(C)ccc21 | 30.1% (inactive)
CC1=CC(C)(C)N(C(=O)CCl)c2cc(C)ccc21 | 2.46% (inactive)
CCOc1ccccc1C(C(=O)NC1CCCC1)N(C(=O)c1csnn1)C1CC1 (centres undefined) | 6.21% (inactive)
CC(c1nnc(SCC(=O)NC(=O)NCc2ccco2)n1-c1ccc(Cl)cc1)N(C)C (centres undefined) | 4.03% (inactive)
CC/C(=C\c1ccc(Cl)cc1)c1ccncc1 | 5.22% (inactive)
CCC(=Cc1ccccc1O)c1ccncc1 | 2.41% (inactive)
CCOC(=O)C(NC(C)=O)C(=O)Nc1ccc(C(C)(C)C)cc1 (centres undefined) | 15.1% (inactive)
C[C@H](CO)N1C[C@H](C)[C@@H](CN(C)S(=O)(=O)c2ccc(F)cc2)Oc2ccc(NC(=O)NC3CCCCC3)cc2C1=O | 6.3% (inactive)
CC(C)(Oc1ccc(Cl)cc1)C(=O)N(Cc1ccccc1)c1ccccn1 | 1.14% (inactive)
Cc1cc(C)c2nc(NNC(=O)c3cc(=O)c4ccccc4o3)sc2c1 | 10.6% (inactive)
Cc1ccc2sc(NNC(=O)c3cc(=O)c4ccccc4o3)nc2c1C | 24.2% (inactive)
Cc1ccc(C)c(OCCCN2CCCC2)c1 | 19.9% (inactive)
Cc1ccc(C)c(OCCCCN2CCNCC2)c1C | 4.36% (inactive)
Cc1cc(C)c(OCCCCN2CCNCC2)c(C)c1 | 8.89% (inactive)
Cc1ccc(C(C)C)c(OCCCCCN2CCOCC2)c1 | 7.81% (inactive)
Cc1ccc(C)c(OCCCN2CCNCC2)c1 | 7.95% (inactive)
Cc1cc(OCCCN2CCCC2)ccc1Cl | 7.71% (inactive)
Cc1ccc(OCCCCN2CCCCC2)c(Br)c1 | 6.79% (inactive)
Clc1ccc(OCCCN2CCCC2)cc1Cl | -13.7% (inactive)
